Data reported in PubChem BioAssay AID2315 (National Center for Advancing Translational Sciences (NCATS), 2010).
The whole screen tested about 290,000 compounds, of which about 27,000 (9.3%) were called active. For the sample, actives were picked, then their nearest neighbours and some compounds at random. A number with no mark means an inactive call. No stated cut-off is given here; in the data, active means inhibition mostly above about 28% (no sharp cut-off); inactive means mostly below about 43%.

Experiment: A qHTS for Small Molecule Inhibitors of Shiga Toxin; further: 0% is about no effect
Details: Vero cells, Shiga toxin protein synthesis inhibition reporter; at 38.7 µM, active compounds read high

SMILES	inhibition
CN(CC1CCCN(CCc2cccc(C(F)(F)F)c2)C1)C(=O)c1ccc2nc[nH]c2c1 (stereo not drawn)	-2.32%
CC1CCN(C(=O)c2ccc(CSc3ccc(Cl)cc3)cc2)CC1	0.865%
C=CCn1c(CCNC(=O)c2cccs2)n[nH]c1=S	2.22%
Cc1ccccc1CSc1nnc(-c2ccccc2)c(=O)[nH]1	-6.33%
O=c1c2cc(Br)ccc2nc(-c2cccc(Cl)c2)n1O	0.78%
Cc1cnc(CN(C)C(=O)C2CCC(=O)N(CCc3cccc(F)c3)C2)[nH]1 (stereo not drawn)	-1.92%
CCOc1ccc(NC(=O)N(CC(C)C)CC(C)C)cc1	26.1%
CCOc1ccc(OCCSc2nc3ccccc3n2CC(=O)O)cc1	1.74%
O=C(CCl)N(Cc1cccc([N+](=O)[O-])c1)c1cccc(Cl)c1	-27.9%
CN(CCN1CCOCC1)Cc1nc(-c2ccc3c(c2)OCO3)no1	13.4%
C=CCNc1nc(N)c([N+](=O)[O-])c(NC2CCCCC2)n1	14.1%
CCOC(=O)C1C(c2ccc(O)cc2)NC(=O)NC1(O)C(F)(F)F (stereo not drawn)	-6.9%
Cc1cc(=O)[nH]c(N/N=C/c2c(C)nn(-c3ccccc3Cl)c2Cl)n1	47%
Cc1cccc(NC(=O)/C(=C\c2ccco2)NC(=O)c2ccccc2)c1	-2.02%
O=C(N/N=C/c1cc2c(cc1Br)OCO2)C1COc2ccccc2O1 (stereo not drawn)	77.9% (active)
CC(=O)C(C)n1cnc2scc(-c3ccc(C)cc3)c2c1=O (stereo not drawn)	-5.64%
c1ccc(-c2nccc(-c3ccc(-n4cnc5ccccc54)cc3)n2)nc1	-13.3%
CCOC(=O)C1(Cc2ccccc2C(F)(F)F)CCN(C(=O)c2cc(C)n(C)n2)CC1	109% (active)
N#C/C(=C(/O)COC(=O)COc1ccc(Cl)cc1)c1nc2ccccc2[nH]1	-6.24%
O=C(CCc1nnc2ccc(NCc3ccccc3Cl)nn12)NCC1CCN(C2CCCC2)C1 (stereo not drawn)	8.94%

SMILES	inhibition
COc1ccccc1OCCCC(=O)Nc1ccc2c(c1)OCCO2	20.5%
O=C(CSc1cccc[n+]1[O-])c1ccc(Cl)cc1	5.16%
O=C(NCCc1ccccc1)C(=O)NCC1OCCN1S(=O)(=O)c1cccs1 (stereo not drawn)	15.4%
Clc1ccc(Nc2nc(-c3cccs3)cs2)nc1	70.3% (active)
Cc1ccc2c(c1)C1CN(C)CCC1N2C(=S)Nc1ccc(Cl)cc1Cl (stereo not drawn)	14.7%
O=C(CSc1ncccn1)NC(=O)NCc1ccccc1	34.2%
Cc1ccccc1C(CC(=O)c1cccs1)C(C#N)C#N (stereo not drawn)	60.4% (active)
O=c1c2ccccc2ncn1/N=C/c1ccccc1	89.3% (active)
COC1=C/C(=C/c2c(N)n3nc(CC(=O)N4CCOCC4)sc3nc2=O)C=CC1=O	-2.63%
O=C(Nc1ccccc1N1CCCC1)c1ccc2ccccc2c1	58.1%
Cc1nc(-c2ccc(Cl)cc2)sc1C(=O)CBr	52.5% (active)
O=C(O)CCC(=O)N(Cc1ccccc1)Cc1ccccc1	-10.9%
C/C(=N\NC(=O)c1ccc(C)cc1)C1C(=O)c2ccccc2C1=O	40.4% (active)
CCN(CC)c1ccc(/C=N/NC(=O)CNC(=O)c2cccnc2)cc1	-12.8%
O=C(c1ccc(S(=O)(=O)c2ccccc2)cc1)N1CCCCCC1	1.55%
C/C(N)=C(/C#N)C(=O)COC(=O)c1cc(-c2ccccc2)nc2ccc(Br)cc12	-3.47%
COc1ccc(-c2nc3n(c(=O)c2C#N)CCS3)c(OC)c1	-7.88%
O=C(COC(=O)/C=C/c1cccs1)NC1CCCCC1	10.6%
Oc1ccc(-c2csc(Nc3cccnc3)n2)cc1	121% (active)
CCOC(=O)c1cn(CC(=O)Nc2ccc(C(C)C)cc2)nn1	-16.4%

SMILES	inhibition
O=C(CSc1nc2ccccc2o1)N/N=C/c1ccccc1C(=O)O	41.2%
O=C(Nc1cccc(-c2cscn2)c1)C1CCN(Cc2ccsc2)CC1	-4.07%
CCSc1nc2sc3c(c2c(=O)n1-c1ccc(C)cc1)CCN(C)C3	-6.21%
CC1CN(C(=S)Nc2ccccc2F)CC(C)O1 (stereo not drawn)	-12%
O=c1oc2ccccc2c(CNc2ccccc2)c1[N+](=O)[O-]	11.8%
N#C/C(=C\c1cccnc1)C(=O)Nc1ccc(SC(F)F)cc1	36.4%
OC(c1nc2ccccc2[nH]1)C(O)C(O)C(O)c1nc2ccccc2[nH]1 (stereo not drawn)	19.2%
Cc1csc(Nc2ccc(Cl)cc2)[n+]1-c1ccc(Cl)cc1	19.3%
COc1cc2ccccc2cc1C(=O)N(CCN(C)C)c1nc2c(F)cccc2s1	-10.4%
O=C(c1cc(COc2cccc(C(F)(F)F)c2)on1)N1CCSCC1	26.5%
O=C(Nc1cccc(NC(=O)c2ccc(Br)cc2)c1)c1ccccc1	-7.53%
Cc1cc(/C=C2\SC(=O)N(C)C2=O)c(C)n1-c1cccc(C(=O)O)c1	3.52%
Cc1ccc([N+](=O)[O-])cc1S(=O)(=O)N1CCCN(C)CC1	-3.46%
CN(C)CCN=c1cc(-c2ccccc2)oc2ccc(Cl)cc12	129% (active)
O=C(CCN1C(=O)c2ccccc2C1=O)NCCCn1ccnc1	-4.06%
COCCCNC(=S)NNC(=O)C(O)(c1ccccc1)c1ccccc1	-12.4%
COc1ccc(C(C)NC(=S)NC2CCCCC2)cc1OC (stereo not drawn)	-35.1%
Cc1ccc2oc(C(=O)N3CCN(C)C[C@@H]3C(C)C)c(C)c2c1	42.3% (active)
